# The campaign covered roughly 2,400 compounds. About 580 (24%) were called active.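 How the source made its calls: active means activity change at or above the mean plus 3 SD of buffer wells without dofetilide, per plate; inactive means the rest.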 The list is a sample of the results.
# Target: Potassium voltage-gated channel subfamily KQT member 2 (Rattus norvegicus) (UniProt O88943)
# Assay: rat KCNQ2 channel activation by compounds alone, confirmation, counter-screen for hERG block protector project, cell-based, CHO, FluxOR thallium flux (AID 1942);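 further: normalized value minus buffer-control mean plus three SD of buffer wells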
# Settings: CHO-KCNQ2 cells, FluxOR thallium flux fluorescence; at 10 µM; hits give high values
# Sequence of Potassium voltage-gated channel subfamily KQT member 2 (Rattus norvegicus) (O88943 whole entry, looked up): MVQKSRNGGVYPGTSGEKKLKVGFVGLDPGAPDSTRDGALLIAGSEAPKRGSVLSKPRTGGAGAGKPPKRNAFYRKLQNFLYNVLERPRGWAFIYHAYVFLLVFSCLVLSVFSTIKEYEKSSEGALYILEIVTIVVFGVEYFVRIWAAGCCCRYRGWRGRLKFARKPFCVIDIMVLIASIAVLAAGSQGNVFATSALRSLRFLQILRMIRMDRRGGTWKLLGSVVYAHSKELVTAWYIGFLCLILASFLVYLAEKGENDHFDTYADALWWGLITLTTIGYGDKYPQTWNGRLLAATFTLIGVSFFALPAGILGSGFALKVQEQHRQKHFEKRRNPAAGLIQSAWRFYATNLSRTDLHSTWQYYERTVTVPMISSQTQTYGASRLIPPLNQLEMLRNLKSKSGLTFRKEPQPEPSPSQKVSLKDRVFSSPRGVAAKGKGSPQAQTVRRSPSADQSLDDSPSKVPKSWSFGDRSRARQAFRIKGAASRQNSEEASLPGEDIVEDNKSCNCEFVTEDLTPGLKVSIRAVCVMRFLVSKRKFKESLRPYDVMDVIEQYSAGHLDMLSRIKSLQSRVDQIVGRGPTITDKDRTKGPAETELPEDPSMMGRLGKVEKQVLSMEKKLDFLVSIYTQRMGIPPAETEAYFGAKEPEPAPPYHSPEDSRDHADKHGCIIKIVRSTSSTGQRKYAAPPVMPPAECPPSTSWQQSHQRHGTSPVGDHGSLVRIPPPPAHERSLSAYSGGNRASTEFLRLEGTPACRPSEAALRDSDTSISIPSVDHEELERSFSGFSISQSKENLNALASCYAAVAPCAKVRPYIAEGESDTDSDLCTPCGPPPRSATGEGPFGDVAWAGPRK
row,Structure (SMILES),"activity change, less the hit threshold"
1,O=C1C=C(NCCN2CCOCC2)C(=O)c2cnccc21,-10.1% (inactive)
2,O=c1cc(O)c2ccccc2n1Cc1ccccc1Cl,-12.7% (inactive)
3,O=C(NC(=S)Nc1ccc(C(F)(F)F)cc1)c1csnn1,87% (active)
4,CC(=O)NCCC(=O)N(C)CC1CCN(CCc2cccc(C(F)(F)F)c2)CC1,-13.4% (inactive)
5,O=C(O)c1ccc(Cl)cc1Nc1nc2cc(Cl)ccc2o1,-1.7% (inactive)
6,c1ccc(CCCNc2ncnc3nc[nH]c23)cc1,30.4% (active)
7,Oc1c(N=NC(=S)Nc2ccccc2F)c2ccccc2n1Cc1ccc(F)cc1,2.8% (active)
8,COc1cc(OC)cc(C(=O)O/N=C(\N)c2cccc(C)c2)c1,-9.7% (inactive)
9,CCOC(=O)N1CCN(C(=O)c2ccc(Cl)c(S(=O)(=O)Nc3ccccc3)c2)CC1,-3.5% (inactive)
10,CN(Cc1ccsc1)C(=O)CCc1nnc(Cc2c[nH]c3ccccc23)o1,-10.9% (inactive)
11,Cc1ccc2[nH]c(C(=O)O)c(-c3ccccc3)c2c1,-8.1% (inactive)
12,COC(=O)c1ccc(C(=O)NC(=S)Nc2nc3c(s2)CC(C)CC3)cc1 (centres undefined),-11.7% (inactive)
13,C/C(=N\Nc1nc(C)c(C)s1)c1ccc([N+](=O)[O-])cc1,17% (active)
14,Fc1cccc2sc(Nc3nnc(-c4ccco4)o3)nc12,25.3% (active)
15,Cc1cc(F)ccc1NC(=O)C1CCN(C(=O)Nc2ccccc2)CC1,-20.3% (inactive)
16,COc1ccccc1C(=O)COC(=O)c1ccc(-n2cnnn2)cc1,-14.7% (inactive)
17,CCOC(=O)C1CCN(S(=O)(=O)c2cccc3nonc23)CC1,-11.1% (inactive)
18,C/C(=N\NC(=O)c1cc2ccccc2cc1O)c1cc2ccccc2o1,82% (active)
19,Cc1nnc(NC(=O)C2CCCN(S(=O)(=O)c3ccccc3C(F)(F)F)C2)s1 (centres undefined),4.9% (active)
20,COc1cccc2sc(Nc3nnc(-c4ccc(F)cc4)o3)nc12,45.4% (active)

row,Structure (SMILES),"activity change, less the hit threshold"
1,COc1ccc(CCNC(=O)C(=O)Nc2ccc3c(c2)OCO3)cc1OC,-19% (inactive)
2,CCCCCOc1ccc(C2C(C(C)=O)=C(C)Nc3ncnn32)cc1OC (centres undefined),-11.7% (inactive)
3,O=[N+]([O-])c1ccc(-c2ccc(/C=N/n3cnnc3)o2)c(Br)c1,-11.4% (inactive)
4,CC(C)C(=O)Nc1ccc(NC(=O)CCc2ccccc2)cn1,-23.2% (inactive)
5,Cc1ccc(-n2nc3ccc(N)cc3n2)c(C)c1,-29.1% (inactive)
6,COC(=O)c1ccnc(/C=N/O)c1,-13% (inactive)
7,O=C1c2ccccc2C(=O)N1c1cccnc1,-14.6% (inactive)
8,Cc1ccc(N2C(=O)c3ccccc3C2(O)c2ncc[nH]2)cc1 (centres undefined),-19.5% (inactive)
9,Cc1ccccc1-n1c(SCC(=O)N(C)C2CCS(=O)(=O)C2)nnc1-c1ccncc1 (centres undefined),-7.7% (inactive)
10,O=C(c1ccc(C(F)(F)F)cc1)C1CCCN(C(=O)CCc2ccncc2)C1 (centres undefined),-24.8% (inactive)
11,Cc1ccc(/C=N/Nc2ccc(C(=O)O)cc2)o1,-9.1% (inactive)
12,CC(C)Cc1nnc(NC(=O)Cc2ccccc2[N+](=O)[O-])s1,-18.1% (inactive)
13,Cn1c(CNC(=O)CNC(=O)c2ccc(F)cc2)cc(=O)n(C)c1=O,-10.8% (inactive)
14,CCC(C)(C(=O)NC1CCCC1)N(Cc1ccco1)C(=O)c1ccccn1 (centres undefined),-21.1% (inactive)
15,O=[N+]([O-])c1cccnc1Sc1n[nH]c(-c2ccc(Cl)cc2)n1,-16.6% (inactive)
16,NC(=O)C1CCN(C(=O)CCC(=O)c2ccc(F)cc2)CC1,-12.6% (inactive)
17,CCc1ccc(OCC(=O)Nc2ncn[nH]2)cc1,-16.1% (inactive)
18,CCn1nnnc1SCC(=O)N1c2ccccc2Sc2ccccc21,-16.2% (inactive)
19,O=C(CCc1ccccc1Cl)Nc1ccc(S(=O)(=O)N2CCOCC2)cc1,-19.3% (inactive)
20,CN(C)CCCN=C(NO)c1ccc(Cl)cc1Cl,-14.9% (inactive)

row,Structure (SMILES),"activity change, less the hit threshold"
1,CCCCNC(=O)CC(NS(=O)(=O)c1ccc(C)cc1)c1ccco1 (centres undefined),-14.3% (inactive)
2,Cc1ccc(N=Cc2cc(Cl)cc(Cl)c2O)nc1,22.5% (active)
3,Cc1cc(Cl)c(S(N)(=O)=O)cc1OCC(=O)NC1CCCCC1,-7.9% (inactive)
4,CCOC(=O)C1=NN(C(=O)c2ccc(C)cc2)C(O)(c2ccc(Cl)cc2)C1 (centres undefined),88.1% (active)
5,COC(=O)c1sccc1NC(=S)N1CC(C)CC(C)C1 (centres undefined),-25% (inactive)
6,Cc1ccc(NC(=O)CSc2nnc(-c3cccnc3)n2-c2ccc(C)cc2)cc1,-17.2% (inactive)
7,Cc1c(C#N)c(O)[nH]c(=O)c1N=Nc1ccc(Br)cc1C(=O)O,-13.8% (inactive)
8,O=C(OCCNc1ccc(C(F)(F)F)cc1[N+](=O)[O-])c1cc2ccccc2oc1=O,-14.3% (inactive)
9,CCCC(=O)NC(=S)Nc1nc(-c2ccc(OC)cc2)cs1,-16.3% (inactive)
10,O=C(NC(=S)N1CCN(c2ccc(Cl)cc2[N+](=O)[O-])CC1)c1cccs1,2.3% (active)
11,Cc1ccc(O)c(Sc2cc(C)ccc2O)c1,2% (active)
12,CN(C)C(=O)c1ccc(NC(=O)c2cncc(Br)c2)cc1,-12% (inactive)
13,Cc1cccc(Cn2c(O)c(N=NC(=S)Nc3ccccc3F)c3ccccc32)c1,-22.3% (inactive)
14,Cc1ccc(Cn2nnc3c(=O)n(CC(=O)N4CCCc5ccccc54)cnc32)cc1,-14.8% (inactive)
15,CCn1c(O)c(N=NC2=NC(=O)CS2)c2ccccc21,-5.8% (inactive)
16,CNc1nc(N)nc(OC(C(F)(F)F)C(F)(F)F)n1,-11% (inactive)
17,CSc1nsc(SCC(=O)Nc2ccccc2C(=O)O)n1,-13% (inactive)
18,N=c1c2cn[nH]c2nc(SCC(=O)c2ccc(Br)cc2)n1-c1ccc(Br)cc1,-23.7% (inactive)
19,CCc1nccn1S(=O)(=O)c1ccc2ccc(C)cc2c1,-8.3% (inactive)
